# Assays:
# Assay in all cases: DAPPL (digital affinity profiling via proximity ligation, sequencing); 10 mM Tris-HCl pH 7.5, 50 mM NaCl, 1 mM DTT, 4% glycerol, room temperature, 30 min; GST-TFs on glutathione beads, 16-mer random dsDNA library, 0.1% formaldehyde crosslink after washing; high values mean tight binding
# FLI1 = molecular target: T1, FLI1 (Homo sapiens, UniProt Q01543 1-452); conditions: protein: recombinant; tags: N-terminal GST; dsDNA, one strand shown
# T1 sequence: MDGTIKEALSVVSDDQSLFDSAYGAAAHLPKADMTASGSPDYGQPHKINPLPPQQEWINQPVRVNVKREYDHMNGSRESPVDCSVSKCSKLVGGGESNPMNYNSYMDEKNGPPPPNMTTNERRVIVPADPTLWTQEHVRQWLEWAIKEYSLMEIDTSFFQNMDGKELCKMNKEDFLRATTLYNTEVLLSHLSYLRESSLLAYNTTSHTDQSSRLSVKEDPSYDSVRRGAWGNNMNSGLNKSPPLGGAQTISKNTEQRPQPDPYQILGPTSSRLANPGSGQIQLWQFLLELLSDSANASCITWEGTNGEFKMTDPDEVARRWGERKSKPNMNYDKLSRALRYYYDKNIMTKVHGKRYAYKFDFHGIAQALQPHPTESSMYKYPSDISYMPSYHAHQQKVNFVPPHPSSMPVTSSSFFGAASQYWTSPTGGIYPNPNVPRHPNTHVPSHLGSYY
# How it was run: (§1)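 A tag-only sample was pooled with DNA-barcoded human transcription factors that had been expressed in yeast as GST fusions and captured on glutathione beads. The pools were incubated for 30 min at room temperature with 200 nmole of a random double-stranded 16-mer DNA library in Tris/NaCl/DTT/glycerol buffer, then washed, crosslinked with 0.1% formaldehyde, proximity-ligated (BsaI/T4 ligase, 1 h, 37 °C), PCR-amplified and sequenced on an Illumina NextSeq500. Binding signal is each hexamer's read frequency for a factor divided by its frequency for the tag-only sample.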
# ELK1 = molecular target: T2, ELK1 (Homo sapiens, UniProt P19419 1-428); conditions: protein: recombinant; tags: N-terminal GST; dsDNA, one strand shown
# T2 sequence: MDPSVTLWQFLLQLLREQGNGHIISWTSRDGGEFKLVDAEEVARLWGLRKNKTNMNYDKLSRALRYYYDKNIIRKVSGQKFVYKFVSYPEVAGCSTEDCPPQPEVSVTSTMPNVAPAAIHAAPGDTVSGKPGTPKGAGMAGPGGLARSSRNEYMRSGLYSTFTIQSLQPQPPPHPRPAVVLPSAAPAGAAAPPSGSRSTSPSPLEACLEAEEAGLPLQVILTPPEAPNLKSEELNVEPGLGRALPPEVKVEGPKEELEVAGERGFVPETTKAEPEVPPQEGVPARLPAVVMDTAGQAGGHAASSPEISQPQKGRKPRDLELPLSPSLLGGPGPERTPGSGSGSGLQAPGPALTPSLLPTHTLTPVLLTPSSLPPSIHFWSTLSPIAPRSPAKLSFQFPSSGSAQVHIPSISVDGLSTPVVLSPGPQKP
# How it was run: as §1
# GABPA = molecular target: T3, GABPA (Homo sapiens, UniProt Q06546 1-454); conditions: protein: recombinant; tags: N-terminal GST; dsDNA, one strand shown
# T3 sequence: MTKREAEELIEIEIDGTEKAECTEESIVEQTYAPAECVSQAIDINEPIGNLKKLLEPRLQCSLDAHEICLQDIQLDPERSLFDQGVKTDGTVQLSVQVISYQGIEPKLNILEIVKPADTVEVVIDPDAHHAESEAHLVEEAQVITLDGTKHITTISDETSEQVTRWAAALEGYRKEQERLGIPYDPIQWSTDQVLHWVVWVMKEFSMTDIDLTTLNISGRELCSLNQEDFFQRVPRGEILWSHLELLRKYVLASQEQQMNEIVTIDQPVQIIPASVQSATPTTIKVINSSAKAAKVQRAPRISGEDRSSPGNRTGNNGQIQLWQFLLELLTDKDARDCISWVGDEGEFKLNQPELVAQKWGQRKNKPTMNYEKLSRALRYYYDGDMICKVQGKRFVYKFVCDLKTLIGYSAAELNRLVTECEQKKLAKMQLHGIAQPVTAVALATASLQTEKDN
# How it was run: as §1
# ERG = molecular target: T4, ERG (Homo sapiens, UniProt P11308 1-479); conditions: protein: recombinant; tags: N-terminal GST; dsDNA, one strand shown
# T4 sequence: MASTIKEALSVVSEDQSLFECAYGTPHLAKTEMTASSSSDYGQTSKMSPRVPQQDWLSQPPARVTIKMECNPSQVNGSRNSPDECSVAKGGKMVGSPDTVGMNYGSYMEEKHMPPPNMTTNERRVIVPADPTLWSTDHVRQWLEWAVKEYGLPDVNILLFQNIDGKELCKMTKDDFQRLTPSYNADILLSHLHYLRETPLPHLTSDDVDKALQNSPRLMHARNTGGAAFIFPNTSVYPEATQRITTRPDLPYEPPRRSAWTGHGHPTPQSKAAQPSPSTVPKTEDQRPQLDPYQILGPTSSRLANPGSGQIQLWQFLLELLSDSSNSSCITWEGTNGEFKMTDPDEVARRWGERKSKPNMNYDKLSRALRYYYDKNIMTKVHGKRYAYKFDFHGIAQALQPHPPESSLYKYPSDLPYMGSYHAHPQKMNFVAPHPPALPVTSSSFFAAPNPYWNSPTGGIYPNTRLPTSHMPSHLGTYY
# How it was run: as §1
# ELF1 = ELF1 (Homo sapiens, UniProt P32519 1-619); conditions: protein: recombinant; tags: N-terminal GST; dsDNA, one strand shown
# ELF1, sequence (P32519 whole entry): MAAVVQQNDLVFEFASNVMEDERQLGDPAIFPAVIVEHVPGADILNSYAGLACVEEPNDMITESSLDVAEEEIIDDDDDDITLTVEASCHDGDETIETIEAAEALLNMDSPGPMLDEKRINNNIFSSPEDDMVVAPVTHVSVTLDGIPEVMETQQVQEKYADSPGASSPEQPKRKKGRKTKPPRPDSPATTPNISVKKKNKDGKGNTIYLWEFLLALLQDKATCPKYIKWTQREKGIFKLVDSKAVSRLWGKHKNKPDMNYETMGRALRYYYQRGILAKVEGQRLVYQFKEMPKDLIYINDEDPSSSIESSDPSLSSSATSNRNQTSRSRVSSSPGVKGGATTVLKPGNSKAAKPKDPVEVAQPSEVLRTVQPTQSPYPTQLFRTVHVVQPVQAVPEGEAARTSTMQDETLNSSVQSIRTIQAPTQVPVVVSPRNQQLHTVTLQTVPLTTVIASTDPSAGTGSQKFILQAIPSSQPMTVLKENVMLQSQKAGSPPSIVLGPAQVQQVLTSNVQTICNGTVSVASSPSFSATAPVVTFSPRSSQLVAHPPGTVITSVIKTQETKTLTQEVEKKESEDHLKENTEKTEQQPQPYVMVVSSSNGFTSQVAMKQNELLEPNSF
# How it was run: as §1
# EHF = molecular target: T5, EHF (Homo sapiens, UniProt Q9NZC4 1-300); conditions: protein: recombinant; tags: N-terminal GST; dsDNA, one strand shown
# T5 sequence: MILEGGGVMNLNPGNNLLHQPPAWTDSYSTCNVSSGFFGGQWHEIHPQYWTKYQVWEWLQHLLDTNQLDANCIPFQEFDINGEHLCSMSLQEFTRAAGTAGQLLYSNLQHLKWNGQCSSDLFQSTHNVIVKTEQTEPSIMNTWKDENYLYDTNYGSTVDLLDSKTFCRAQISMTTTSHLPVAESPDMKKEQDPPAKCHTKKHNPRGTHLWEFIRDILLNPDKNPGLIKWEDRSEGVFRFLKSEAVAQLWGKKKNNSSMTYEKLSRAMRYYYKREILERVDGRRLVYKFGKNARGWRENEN
# How it was run: as §1
# SPI1 = SPI1 (Homo sapiens, UniProt P17947 1-270); conditions: protein: recombinant; tags: N-terminal GST; dsDNA, one strand shown
# How it was run: as §1
# SPIB = SPIB (Homo sapiens, UniProt Q01892 1-262); conditions: protein: recombinant; tags: N-terminal GST; dsDNA, one strand shown
# SPIB, sequence (Q01892 whole entry): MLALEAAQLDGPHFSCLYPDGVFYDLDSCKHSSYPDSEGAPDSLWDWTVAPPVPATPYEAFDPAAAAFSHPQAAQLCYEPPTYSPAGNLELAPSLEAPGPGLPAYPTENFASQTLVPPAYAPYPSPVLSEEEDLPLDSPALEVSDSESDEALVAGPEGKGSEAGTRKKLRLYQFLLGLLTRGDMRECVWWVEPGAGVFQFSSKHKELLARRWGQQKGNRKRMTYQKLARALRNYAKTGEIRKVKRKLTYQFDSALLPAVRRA
# How it was run: as §1
# ELK3 = molecular target: T6, ELK3 (Homo sapiens, UniProt P41970 1-407); conditions: protein: recombinant; tags: N-terminal GST; dsDNA, one strand shown
# T6 sequence: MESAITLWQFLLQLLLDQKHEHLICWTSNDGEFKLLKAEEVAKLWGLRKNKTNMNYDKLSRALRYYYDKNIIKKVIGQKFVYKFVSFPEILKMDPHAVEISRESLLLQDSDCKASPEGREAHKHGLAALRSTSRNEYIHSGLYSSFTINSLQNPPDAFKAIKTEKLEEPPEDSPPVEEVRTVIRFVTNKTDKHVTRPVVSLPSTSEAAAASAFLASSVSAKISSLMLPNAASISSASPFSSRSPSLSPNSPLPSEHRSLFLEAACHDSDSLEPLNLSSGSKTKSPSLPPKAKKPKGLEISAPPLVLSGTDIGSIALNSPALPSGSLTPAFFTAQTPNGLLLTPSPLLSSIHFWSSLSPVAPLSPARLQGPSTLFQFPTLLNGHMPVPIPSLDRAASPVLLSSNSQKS
# How it was run: as §1
# FEV = molecular target: T7, FEV (Homo sapiens, UniProt Q99581 1-238); conditions: protein: recombinant; tags: N-terminal GST; dsDNA, one strand shown
# T7 sequence: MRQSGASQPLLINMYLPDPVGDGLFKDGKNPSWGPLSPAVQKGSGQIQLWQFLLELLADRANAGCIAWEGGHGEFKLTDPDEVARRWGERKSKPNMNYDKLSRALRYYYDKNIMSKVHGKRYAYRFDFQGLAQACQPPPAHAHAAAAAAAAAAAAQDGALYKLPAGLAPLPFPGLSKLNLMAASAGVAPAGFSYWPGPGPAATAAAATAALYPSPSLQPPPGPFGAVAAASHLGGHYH
# How it was run: as §1
# ETV5 = ETV5 (Homo sapiens, UniProt P41161 1-510); conditions: protein: recombinant; tags: N-terminal GST; dsDNA, one strand shown
# ETV5, sequence (P41161 whole entry): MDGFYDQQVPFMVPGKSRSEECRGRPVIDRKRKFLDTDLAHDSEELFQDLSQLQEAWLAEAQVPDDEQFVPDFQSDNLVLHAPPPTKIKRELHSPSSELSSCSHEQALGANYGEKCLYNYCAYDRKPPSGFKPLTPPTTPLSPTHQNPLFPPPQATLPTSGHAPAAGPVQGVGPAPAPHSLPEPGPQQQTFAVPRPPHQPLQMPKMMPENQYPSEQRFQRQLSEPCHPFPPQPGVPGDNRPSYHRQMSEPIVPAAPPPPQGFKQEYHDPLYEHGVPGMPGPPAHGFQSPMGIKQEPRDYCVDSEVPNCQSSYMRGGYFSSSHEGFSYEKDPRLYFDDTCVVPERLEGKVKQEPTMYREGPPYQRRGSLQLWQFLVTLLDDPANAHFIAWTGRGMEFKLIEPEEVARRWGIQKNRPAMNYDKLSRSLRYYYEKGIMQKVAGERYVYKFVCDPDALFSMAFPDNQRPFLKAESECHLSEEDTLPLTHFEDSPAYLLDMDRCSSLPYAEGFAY
# How it was run: as §1
# HSF1 = HSF1 (Homo sapiens, UniProt Q00613 1-529); conditions: protein: recombinant; tags: N-terminal GST; chain copies: 3; dsDNA, one strand shown
# HSF1, sequence (Q00613 whole entry): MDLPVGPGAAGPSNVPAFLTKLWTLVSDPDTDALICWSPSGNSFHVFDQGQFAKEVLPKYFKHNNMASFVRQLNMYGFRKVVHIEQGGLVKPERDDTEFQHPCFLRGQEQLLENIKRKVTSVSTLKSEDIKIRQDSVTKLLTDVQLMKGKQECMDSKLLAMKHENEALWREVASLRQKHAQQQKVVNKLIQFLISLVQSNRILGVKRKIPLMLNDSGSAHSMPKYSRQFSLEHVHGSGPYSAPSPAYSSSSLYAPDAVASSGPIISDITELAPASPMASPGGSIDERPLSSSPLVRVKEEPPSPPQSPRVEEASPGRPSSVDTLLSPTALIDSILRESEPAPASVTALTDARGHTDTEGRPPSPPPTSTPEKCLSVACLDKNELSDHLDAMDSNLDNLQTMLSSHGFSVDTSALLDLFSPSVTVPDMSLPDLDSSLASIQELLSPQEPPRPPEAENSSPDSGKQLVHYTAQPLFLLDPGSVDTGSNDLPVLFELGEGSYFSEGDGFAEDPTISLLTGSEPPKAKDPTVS
# How it was run: as §1
# SPIC = molecular target: T8, SPIC (Homo sapiens, UniProt Q8N5J4 1-248); conditions: protein: recombinant; tags: N-terminal GST; dsDNA, one strand shown
# T8 sequence: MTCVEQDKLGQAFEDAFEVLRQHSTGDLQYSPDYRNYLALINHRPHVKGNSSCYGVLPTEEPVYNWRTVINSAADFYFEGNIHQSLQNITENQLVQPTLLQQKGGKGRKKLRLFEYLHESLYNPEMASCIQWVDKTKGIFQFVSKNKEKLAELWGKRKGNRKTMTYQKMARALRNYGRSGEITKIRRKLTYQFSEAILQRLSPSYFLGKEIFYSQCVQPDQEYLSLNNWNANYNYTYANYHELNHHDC
# How it was run: as §1
# ELF4 = ELF4 (Homo sapiens, UniProt Q99607 1-663); conditions: protein: recombinant; tags: N-terminal GST; dsDNA, one strand shown
# ELF4, sequence (Q99607 whole entry): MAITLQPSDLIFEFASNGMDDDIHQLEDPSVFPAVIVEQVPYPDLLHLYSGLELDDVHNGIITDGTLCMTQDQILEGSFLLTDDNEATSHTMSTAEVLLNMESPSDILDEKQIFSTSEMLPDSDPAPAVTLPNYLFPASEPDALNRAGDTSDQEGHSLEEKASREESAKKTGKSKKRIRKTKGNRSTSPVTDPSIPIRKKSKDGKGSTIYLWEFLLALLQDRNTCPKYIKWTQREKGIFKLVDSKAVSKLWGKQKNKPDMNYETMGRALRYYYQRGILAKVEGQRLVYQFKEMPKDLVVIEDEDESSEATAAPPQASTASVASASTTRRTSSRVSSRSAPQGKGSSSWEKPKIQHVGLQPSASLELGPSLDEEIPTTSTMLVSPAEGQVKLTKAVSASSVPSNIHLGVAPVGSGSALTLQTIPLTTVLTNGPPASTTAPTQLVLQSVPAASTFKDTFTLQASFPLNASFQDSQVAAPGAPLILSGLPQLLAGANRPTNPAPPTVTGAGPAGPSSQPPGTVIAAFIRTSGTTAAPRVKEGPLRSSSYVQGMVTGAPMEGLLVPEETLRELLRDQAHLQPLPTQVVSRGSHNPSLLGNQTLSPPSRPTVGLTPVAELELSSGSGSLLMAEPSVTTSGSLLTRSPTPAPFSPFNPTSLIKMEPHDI
# How it was run: as §1
# ELK4 = molecular target: T9, ELK4 (Homo sapiens, UniProt P28324-2 1-405); conditions: protein: recombinant; tags: N-terminal GST; dsDNA, one strand shown
# T9 sequence: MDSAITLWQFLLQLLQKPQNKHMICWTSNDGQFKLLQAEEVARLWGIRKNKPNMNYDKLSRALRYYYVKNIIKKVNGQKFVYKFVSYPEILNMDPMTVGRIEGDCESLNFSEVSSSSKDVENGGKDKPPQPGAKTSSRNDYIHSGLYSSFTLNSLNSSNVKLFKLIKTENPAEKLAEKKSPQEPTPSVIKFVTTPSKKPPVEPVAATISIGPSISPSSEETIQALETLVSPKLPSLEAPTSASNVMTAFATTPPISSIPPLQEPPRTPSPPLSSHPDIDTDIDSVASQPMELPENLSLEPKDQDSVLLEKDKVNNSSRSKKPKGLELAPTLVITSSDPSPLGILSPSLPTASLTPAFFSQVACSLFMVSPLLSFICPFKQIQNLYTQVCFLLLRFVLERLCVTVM
# How it was run: as §1
# ETV2 = molecular target: T10, ETV2 (Homo sapiens, UniProt O00321 1-342); conditions: protein: recombinant; tags: N-terminal GST; dsDNA, one strand shown
# T10 sequence: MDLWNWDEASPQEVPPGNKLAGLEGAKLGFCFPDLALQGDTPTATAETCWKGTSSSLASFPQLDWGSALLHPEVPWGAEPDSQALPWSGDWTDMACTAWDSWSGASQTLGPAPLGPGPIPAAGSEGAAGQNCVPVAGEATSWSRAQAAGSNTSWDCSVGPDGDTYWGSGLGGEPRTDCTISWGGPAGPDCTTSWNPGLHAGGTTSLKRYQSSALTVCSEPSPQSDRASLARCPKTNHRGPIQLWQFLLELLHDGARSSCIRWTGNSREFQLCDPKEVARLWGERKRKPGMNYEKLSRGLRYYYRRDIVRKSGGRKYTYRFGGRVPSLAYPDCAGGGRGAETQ
# How it was run: as §1
# ELF3 = molecular target: T11, ELF3 (Homo sapiens, UniProt P78545 1-371); conditions: protein: recombinant; tags: N-terminal GST; dsDNA, one strand shown
# T11 sequence: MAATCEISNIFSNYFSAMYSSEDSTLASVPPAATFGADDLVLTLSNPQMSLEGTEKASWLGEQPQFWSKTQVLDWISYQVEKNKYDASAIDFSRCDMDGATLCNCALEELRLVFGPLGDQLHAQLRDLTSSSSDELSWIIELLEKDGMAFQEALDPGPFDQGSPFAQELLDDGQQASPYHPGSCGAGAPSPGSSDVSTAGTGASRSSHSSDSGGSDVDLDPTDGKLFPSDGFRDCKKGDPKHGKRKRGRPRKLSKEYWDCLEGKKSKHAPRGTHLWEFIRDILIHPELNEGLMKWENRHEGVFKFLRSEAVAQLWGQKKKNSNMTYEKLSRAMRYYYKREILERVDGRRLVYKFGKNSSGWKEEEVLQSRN
# How it was run: as §1
# CRX = CRX (Homo sapiens, UniProt O43186 1-299); conditions: protein: recombinant; tags: N-terminal GST; dsDNA, one strand shown
# CRX, sequence (O43186 whole entry): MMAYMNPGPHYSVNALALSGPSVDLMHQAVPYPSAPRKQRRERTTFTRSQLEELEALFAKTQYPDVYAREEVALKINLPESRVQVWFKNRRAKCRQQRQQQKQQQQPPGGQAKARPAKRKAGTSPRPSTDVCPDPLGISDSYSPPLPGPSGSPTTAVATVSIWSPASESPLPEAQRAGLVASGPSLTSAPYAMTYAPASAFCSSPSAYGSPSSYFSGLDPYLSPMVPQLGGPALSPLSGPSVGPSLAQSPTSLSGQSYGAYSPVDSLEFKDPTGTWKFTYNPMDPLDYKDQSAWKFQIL
# How it was run: as §1
# ETV1 = ETV1 (Homo sapiens, UniProt P50549 1-477); conditions: protein: recombinant; tags: N-terminal GST; dsDNA, one strand shown
# ETV1, sequence (P50549 whole entry): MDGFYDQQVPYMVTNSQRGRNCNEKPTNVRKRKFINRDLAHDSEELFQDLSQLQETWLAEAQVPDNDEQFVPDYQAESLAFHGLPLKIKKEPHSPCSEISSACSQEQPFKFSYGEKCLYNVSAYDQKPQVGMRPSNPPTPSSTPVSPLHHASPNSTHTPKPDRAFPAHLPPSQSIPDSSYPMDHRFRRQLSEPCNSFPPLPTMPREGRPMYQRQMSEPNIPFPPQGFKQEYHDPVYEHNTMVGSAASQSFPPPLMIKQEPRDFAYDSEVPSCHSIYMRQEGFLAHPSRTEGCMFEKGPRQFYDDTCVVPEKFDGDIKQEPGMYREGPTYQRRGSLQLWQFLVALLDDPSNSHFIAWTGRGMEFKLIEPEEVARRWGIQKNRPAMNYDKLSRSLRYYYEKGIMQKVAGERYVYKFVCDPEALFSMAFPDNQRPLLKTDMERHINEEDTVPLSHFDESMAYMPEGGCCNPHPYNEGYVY
# How it was run: as §1
sequence,measurement,setting,value
TATCTC,binding signal,FLI1,"1.19 fold enrichment (6-mer frequency, TF over GST control)"
same,binding signal,ELK1,"1.32 fold enrichment (6-mer frequency, TF over GST control)"
same,binding signal,GABPA,"1.39 fold enrichment (6-mer frequency, TF over GST control)"
same,binding signal,ERG,"1.18 fold enrichment (6-mer frequency, TF over GST control)"
same,binding signal,ELF1,"1.29 fold enrichment (6-mer frequency, TF over GST control)"
same,binding signal,EHF,"1.35 fold enrichment (6-mer frequency, TF over GST control)"
same,binding signal,SPI1,"1.15 fold enrichment (6-mer frequency, TF over GST control)"
same,binding signal,SPIB,"1.38 fold enrichment (6-mer frequency, TF over GST control)"
same,binding signal,ELK3,"1.25 fold enrichment (6-mer frequency, TF over GST control)"
same,binding signal,FEV,"1.27 fold enrichment (6-mer frequency, TF over GST control)"
same,binding signal,ETV5,"1.2 fold enrichment (6-mer frequency, TF over GST control)"
same,binding signal,HSF1,"1.45 fold enrichment (6-mer frequency, TF over GST control)"
same,binding signal,SPIC,"1.21 fold enrichment (6-mer frequency, TF over GST control)"
same,binding signal,ELF4,"1.21 fold enrichment (6-mer frequency, TF over GST control)"
same,binding signal,ELK4,"1.27 fold enrichment (6-mer frequency, TF over GST control)"
same,binding signal,ETV2,"1.18 fold enrichment (6-mer frequency, TF over GST control)"
same,binding signal,ELF3,"1.16 fold enrichment (6-mer frequency, TF over GST control)"
same,binding signal,CRX,"1.76 fold enrichment (6-mer frequency, TF over GST control)"
same,binding signal,ETV1,"1.3 fold enrichment (6-mer frequency, TF over GST control)"

# From paper PMC7862700, “An all-to-all approach to the identification of sequence-specific readers for epigenetic DNA modifications on cytosine”
